Assay [1] addresses Catechol O-methyltransferase (Homo sapiens) (UniProt P21964). In words: Confirmatory Screen for Target Class Profiling of Small Molecule Inhibitors of Methyltransferases (AID 1745852; calls by dose curve; note: potency is the fitted concentration of half-maximal effect; for activity change, negative = inhibition: % is set by controls: 0 for no effect and ±100 for the full control effect). The following applies: MTase-Glo luminescence, SAH detection, recombinant enzyme; measured here: COMT max response; stronger effect = lower value.
Assay [2] addresses Guanidinoacetate N-methyltransferase (Homo sapiens) (UniProt Q14353). The description is as above. The following applies: MTase-Glo luminescence, SAH detection, recombinant enzyme.
Assay [3] concerns the target Nicotinamide N-methyltransferase (Homo sapiens) (UniProt P40261). Described as above. The following applies: MTase-Glo luminescence, SAH detection, recombinant enzyme; measured here: NNMT max response; stronger effect = lower value.
Assay [4] deals with Phenylethanolamine N-methyltransferase (Homo sapiens) (UniProt P11086). Described as above. The following applies: MTase-Glo luminescence, SAH detection, recombinant enzyme; measured here: PNMT max response; stronger effect = lower value.
Assay [5] addresses Glutathione peroxidase 1 (Homo sapiens) (UniProt P07203). In words: Primary qHTS Assay for Inhibitors of Recombinant Selenoprotein Glutathione Peroxidase 1 (GPX1) (AID 1845191). Note: nearly all actives have a fitted effect of over 65% in size. The following applies: recombinant GPX1, GR-coupled NADPH fluorescence, 15 min; series mostly up to 48.8 µM. The method, boiled down:
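GR-coupled assay: compounds preincubated 30 min at room temperature with GPX1, then reaction started with CHP; final 10 nM GPX1, 1 mM GSH, 0.5 mM CHP, 0.5 mM NADPH, 100 nM GR, 0.01% BSA, pH 7.5 Tris buffer. NADPH fluorescence (340/450 nm) read at 0 and 15 min.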

The target of assay [6] is Phospholipid hydroperoxide glutathione peroxidase GPX4 (Homo sapiens) (UniProt P36969). The experiment in a line: Primary qHTS Assay for Inhibitors of Recombinant Selenoprotein Glutathione Peroxidase 4 (GPX4) (AID 1845192). For activity change, negative = inhibition: % is set by controls: 0 for no effect and ±100 for the full control effect. Note: nearly all actives have a fitted effect of over 65% in size. The following applies: recombinant GPX4, GR-coupled NADPH fluorescence, 15 min; series mostly up to 50 µM. The method, boiled down: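 GR-coupled assay: recombinant GPX4 preincubated 30 min with compound at room temperature; final 200 nM GPX4, 1 mM GSH, 0.5 mM cumene hydroperoxide, 0.5 mM NADPH, 100 nM GR, 0.01% BSA, pH 7.5 Tris. NADPH fluorescence (340/450 nm) read at 0 and 15 min.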

Assay [7] in a line: Primary fluorescence-based thiol-reactive (MSTI) qHTS assay for identification of artifact compounds. (AID 1845221). Note: nearly all actives have a fitted effect of over 65% in size. Note: potency is the fitted concentration of half-maximal effect. The following applies: MSTI thiol-reactivity probe, 1 h; series mostly up to 53.8 µM. A digest of the protocol: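 MSTI probe at 4 uM final in 2% DMSO/PBS pH 7.4; compounds, 1 h at room temperature in dark. Fluorescence Ex/Em 525/598 nm, normalised to Acetyl-MSTI and MSTI, fitted to 4-parameter Hill.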

Assay [8] relates to Nanoluciferase (engineered Oplophorus gracilirostris luciferase). The experiment in a line: Primary Nanoluciferase (NLuc) qHTS assay for identification of artifact compounds. (AID 1845222).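 Note: 0% = DMSO and -100% = no enzyme.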 The following applies: NLuc-conditioned medium, Nano-Glo luminescence, 5 min; series mostly up to 54.1 µM. The method, boiled down: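 Diluted conditioned medium from NLuc-expressing S16 cells treated with compounds for 15 min at room temperature, then Nano-Glo substrate added; luminescence read after 5 min. Percent inhibition versus no-enzyme and DMSO controls fitted to 4-parameter Hill equation.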

Assay [9] is described as follows: Primary redox qHTS assay for identification of artifact compounds. (AID 1845223). Note: potency is the fitted concentration of half-maximal effect. The following applies: Amplex Red/HRP redox cycling with DTT, fluorescence; series mostly up to 53.8 µM. A digest of the protocol: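 Amplex Red (25 uM) and HRP (250 mU/mL) in HBSS, with compounds for 15 min, then 250 uM DTT for 30 min, room temperature, dark. Fluorescence 525/598 nm read; normalized to DMSO and 10 uM DA3003; Hill fit.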

Assay [10] is described as follows: Quantitative High-Throughput drug screen in 47 multiple myeloma cell lines against the NCATS MIPE library collection: FR4_PLB cell viability assay (AID 1918924; note: potency is the fitted concentration of half-maximal effect; nearly all actives have a fitted effect of over 35% in size). The following applies: FR4_PLB myeloma cells viability, CellTiter-Glo ATP, 48 h; series mostly up to 45.8 µM. A digest of the protocol: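 Myeloma cell lines, 500 cells per well, exposed to MIPE 4.0 library compounds for 48 h at 37C, 5% CO2. Viability from ATP by CellTiter-Glo luminescence; normalised to DMSO (100%) and media-only (0%) wells.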

Assay [11] has as its target Luciferin 4-monooxygenase (Photinus pyralis) (UniProt P08659). The experiment in a line: Primary firefly luciferase (FLuc) qHTS assay for identification of artifact compounds. (AID 1845220).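 For activity change, negative = inhibition: plate controls were DMSO vehicle for no effect and no enzyme for full effect.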 Note: nearly all actives have a fitted effect of over 60% in size. The following applies: purified firefly luciferase, luminescence, 5 min; series mostly up to 54.1 µM. A digest of the protocol:
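D-luciferin and ATP (10 uM each, final) in Tris acetate buffer pH 7.6 were incubated with compounds for 15 min at room temperature. The reaction was started with 10 nM Photinus pyralis luciferase and luminescence read after 5 min. Percent inhibition was fitted to a 4-parameter Hill equation.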

Assay [12] concerns the target Rap guanine nucleotide exchange factor 3 (Homo sapiens) (UniProt O95398). The experiment in a line: Confirmatory qHTS for antagonist of cAMP-regulated guanine nucleotide exchange factor 3 (EPAC1) (AID 1645880). Note: potency is the fitted concentration of half-maximal effect; nearly all actives have a fitted effect of over 55% in size. The following applies: EPAC1 Rap1B-BODIPY-GDP exchange, fluorescence. The method, boiled down: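 Nucleotide exchange uses 100 nM EPAC1, 250 nM RAP1B-BODIPY-GDP and 50 uM GDP, with compounds in a concentration-titration series. After 5 min at room temperature, fluorescence (480 nm ex/540 nm em) is read every 5 min for 30 min. Data are normalized to control ATA and DMSO.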

The target is the same in assay [13]. The experiment in a line: Confirmatory qHTS for agonist of cAMP-regulated guanine nucleotide exchange factor 3 (EPAC1) (AID 1645881).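 Note: EPAC1 catalysed release of BODIPY-GDP from Rap1B seen as fluorescence loss; nearly all actives have a fitted effect of over 75% in size.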 The following applies: EPAC1 Rap1B BODIPY-GDP exchange fluorescence, 100% = cAMP control response; series mostly up to 154 µM.
In assay [14] the target is Rap guanine nucleotide exchange factor 4 (Homo sapiens) (UniProt Q8WZA2). In words: Confirmatory qHTS for agonist of cAMP-regulated guanine nucleotide exchange factor 4 (EPAC2) (AID 1645884).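 Note: nucleotide exchange releases bodipy-GDP from Rap1 and this lowers its fluorescence; % is set by controls: 0 for no effect and ±100 for the full control effect; nearly all actives have a fitted effect of over 65% in size.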 The following applies: EPAC2 GEF activity, Rap1B-BODIPY-GDP fluorescence, percent relative to cAMP agonist control; series mostly up to 154 µM.
Assay [15] shares this target. The experiment in a line: Confirmatory qHTS for antagonist of cAMP-regulated guanine nucleotide exchange factor 4 (EPAC2) (AID 1645885). Note: potency is the fitted concentration of half-maximal effect; nearly all actives have a fitted effect of over 25% in size. The following applies: EPAC2 Rap1B-BODIPY-GDP exchange fluorescence, biochemical.
Assay [16] concerns the target Rap guanine nucleotide exchange factor 3 (Homo sapiens) (UniProt O95398). The experiment in a line: Counterscreen qHTS for antagonist of cAMP-regulated guanine nucleotide exchange factor 3 (EPAC1) (AID 1645888).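 Note: fluorescence loss as bound BODIPY-GDP is released from Rap1B; % of control where 0% means no effect.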 The following applies: Rap1B-BODIPY-GDP nucleotide exchange, fluorescence; series mostly up to 154 µM. The method, boiled down:
(§1)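 Rap1B–BODIPY-GDP (250 nM) with 50 uM GDP; compounds pin-transferred to 9.74 nM–152 uM final (activator) or from 7.32 nM upwards (inhibitor). Fluorescence Ex/Em 480/540 nm read at 5 and 30 min, then after adding cAMP or buffer, at room temperature.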

Assay [17] shares this target. The experiment in a line: Counterscreen qHTS for agonist of cAMP-regulated guanine nucleotide exchange factor 3 (EPAC1) (AID 1645889). Note: % of control where 0% means no effect; nearly all actives have a fitted effect of over 40% in size. The following applies: EPAC1 Rap1B-BODIPY-GDP exchange, fluorescence; series mostly up to 154 µM. The method, boiled down:
as §1

Assay [18] can be described thus: NCATS anti-infectives library activity on HEK293 viability as a counter-qHTS vs the C. elegans viability qHTS (AID 1745854).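 Note: HEK293 cells exposed to compounds for 24 hr before the viability read; % is set by controls: 0 for no effect and ±100 for the full control effect.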 The following applies: HEK293 viability counter-screen; series mostly up to 41.8 µM. The method, boiled down: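 HEK293 cells (1,500/well) exposed 24 hr at 37C to 1:5 titrations, up to 41.7 uM final; counter-screen to a C. elegans viability qHTS. Viability by CellTiter-Glo luminescence after 10 min at room temperature; digitonin as control.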

The mark [19] stands for this setting: activity change, negative = inhibition: at 57.3 µM (top of the series) unless noted.

Several values for one entry are separate records, joined by “and”; a condition that tells them apart may be missing. Identical values can stand only once. Results filed as inconclusive are left out. Activity calls are given as the source filed them. Unless noted, calls come from the whole dose curve; as a rule, active = well fitted curve in the direction sought with a large enough effect; inconclusive = small, poorly fitted or top-dose-only effect, or another doubt; inactive = no such curve, though single readings can be large; an effect the other way counts as inactive or inconclusive.

Catechol O-methyltransferase (Homo sapiens), sequence (P21964 whole entry, looked up): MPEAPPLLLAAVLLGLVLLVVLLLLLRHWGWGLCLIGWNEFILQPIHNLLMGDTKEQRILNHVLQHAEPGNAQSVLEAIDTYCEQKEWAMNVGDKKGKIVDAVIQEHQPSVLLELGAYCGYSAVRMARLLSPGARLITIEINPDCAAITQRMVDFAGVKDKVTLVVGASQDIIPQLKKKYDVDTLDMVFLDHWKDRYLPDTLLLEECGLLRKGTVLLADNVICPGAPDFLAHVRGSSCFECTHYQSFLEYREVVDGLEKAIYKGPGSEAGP
Rap guanine nucleotide exchange factor 4 (Homo sapiens), sequence (Q8WZA2 whole entry, looked up): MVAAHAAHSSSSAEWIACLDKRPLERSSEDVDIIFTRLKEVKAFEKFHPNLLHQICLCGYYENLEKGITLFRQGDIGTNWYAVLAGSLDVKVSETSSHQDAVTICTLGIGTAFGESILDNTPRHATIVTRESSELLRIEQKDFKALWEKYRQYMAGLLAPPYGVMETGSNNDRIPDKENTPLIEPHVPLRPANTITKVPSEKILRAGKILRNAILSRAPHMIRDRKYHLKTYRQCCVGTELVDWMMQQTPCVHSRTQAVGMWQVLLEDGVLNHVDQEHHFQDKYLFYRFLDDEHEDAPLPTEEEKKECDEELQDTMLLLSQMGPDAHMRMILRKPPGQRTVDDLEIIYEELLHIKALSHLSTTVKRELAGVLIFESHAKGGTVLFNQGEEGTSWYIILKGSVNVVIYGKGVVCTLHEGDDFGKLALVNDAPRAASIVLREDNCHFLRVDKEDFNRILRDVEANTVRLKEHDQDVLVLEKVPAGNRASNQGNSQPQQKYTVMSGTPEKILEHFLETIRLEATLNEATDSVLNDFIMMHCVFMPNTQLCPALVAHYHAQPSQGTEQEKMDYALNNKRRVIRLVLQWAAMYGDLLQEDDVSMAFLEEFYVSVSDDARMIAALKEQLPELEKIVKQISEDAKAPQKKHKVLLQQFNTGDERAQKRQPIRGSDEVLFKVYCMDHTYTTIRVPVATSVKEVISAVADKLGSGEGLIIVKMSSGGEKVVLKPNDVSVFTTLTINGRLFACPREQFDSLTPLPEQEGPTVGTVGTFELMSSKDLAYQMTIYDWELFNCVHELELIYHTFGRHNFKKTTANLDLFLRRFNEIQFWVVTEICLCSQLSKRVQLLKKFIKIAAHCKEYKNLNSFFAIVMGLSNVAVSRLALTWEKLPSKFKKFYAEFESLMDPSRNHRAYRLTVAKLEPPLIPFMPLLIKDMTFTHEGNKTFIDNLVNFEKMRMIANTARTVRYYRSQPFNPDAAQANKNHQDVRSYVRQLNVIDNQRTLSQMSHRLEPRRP
Rap guanine nucleotide exchange factor 3 (Homo sapiens), sequence (O95398 whole entry, looked up): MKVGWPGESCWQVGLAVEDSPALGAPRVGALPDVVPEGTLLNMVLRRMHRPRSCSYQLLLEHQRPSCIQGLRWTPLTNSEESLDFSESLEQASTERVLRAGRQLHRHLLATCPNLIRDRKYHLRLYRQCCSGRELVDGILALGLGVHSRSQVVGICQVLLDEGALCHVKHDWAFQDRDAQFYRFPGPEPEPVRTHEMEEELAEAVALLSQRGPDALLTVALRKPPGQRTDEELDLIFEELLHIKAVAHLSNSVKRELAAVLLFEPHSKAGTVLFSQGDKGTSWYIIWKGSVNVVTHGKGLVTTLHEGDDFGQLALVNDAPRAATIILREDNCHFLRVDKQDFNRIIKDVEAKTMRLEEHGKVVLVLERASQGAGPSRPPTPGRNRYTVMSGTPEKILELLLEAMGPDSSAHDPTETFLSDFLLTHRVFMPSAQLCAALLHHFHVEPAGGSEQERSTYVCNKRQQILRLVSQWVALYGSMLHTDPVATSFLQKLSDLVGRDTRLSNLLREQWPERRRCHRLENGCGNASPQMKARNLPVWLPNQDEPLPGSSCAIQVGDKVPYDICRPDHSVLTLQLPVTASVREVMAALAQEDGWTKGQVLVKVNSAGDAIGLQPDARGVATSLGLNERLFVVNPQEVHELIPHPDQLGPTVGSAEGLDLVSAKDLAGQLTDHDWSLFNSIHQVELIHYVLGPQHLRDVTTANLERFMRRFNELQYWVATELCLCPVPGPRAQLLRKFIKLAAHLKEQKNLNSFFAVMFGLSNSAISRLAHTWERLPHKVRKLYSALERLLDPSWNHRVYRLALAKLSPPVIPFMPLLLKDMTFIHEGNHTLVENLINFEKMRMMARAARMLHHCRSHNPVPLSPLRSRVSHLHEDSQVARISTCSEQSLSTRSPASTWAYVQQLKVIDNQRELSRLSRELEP
Nicotinamide N-methyltransferase (Homo sapiens), sequence (P40261 whole entry, looked up): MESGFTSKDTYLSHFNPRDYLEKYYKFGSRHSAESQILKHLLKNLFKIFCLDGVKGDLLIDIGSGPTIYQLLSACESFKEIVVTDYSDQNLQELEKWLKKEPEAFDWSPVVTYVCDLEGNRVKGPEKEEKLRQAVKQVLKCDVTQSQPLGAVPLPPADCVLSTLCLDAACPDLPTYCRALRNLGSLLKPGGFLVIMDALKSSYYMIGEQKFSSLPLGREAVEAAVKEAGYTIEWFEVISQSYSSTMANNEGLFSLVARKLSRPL
Glutathione peroxidase 1 (Homo sapiens), sequence (P07203 whole entry, looked up): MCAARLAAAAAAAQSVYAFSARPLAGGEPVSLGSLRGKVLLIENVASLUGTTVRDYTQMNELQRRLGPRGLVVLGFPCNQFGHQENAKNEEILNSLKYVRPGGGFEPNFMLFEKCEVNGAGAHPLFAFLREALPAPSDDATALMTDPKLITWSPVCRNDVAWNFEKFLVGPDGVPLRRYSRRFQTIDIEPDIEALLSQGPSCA
Phenylethanolamine N-methyltransferase (Homo sapiens), sequence (P11086 whole entry, looked up): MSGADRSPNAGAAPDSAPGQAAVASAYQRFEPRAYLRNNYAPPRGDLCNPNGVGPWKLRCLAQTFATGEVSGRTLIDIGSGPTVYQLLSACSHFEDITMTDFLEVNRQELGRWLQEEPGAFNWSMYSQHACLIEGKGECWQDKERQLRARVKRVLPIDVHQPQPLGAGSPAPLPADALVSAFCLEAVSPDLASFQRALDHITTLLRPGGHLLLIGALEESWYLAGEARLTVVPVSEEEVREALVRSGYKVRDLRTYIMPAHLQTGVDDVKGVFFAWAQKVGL
Phospholipid hydroperoxide glutathione peroxidase GPX4 (Homo sapiens), sequence (P36969 whole entry, looked up): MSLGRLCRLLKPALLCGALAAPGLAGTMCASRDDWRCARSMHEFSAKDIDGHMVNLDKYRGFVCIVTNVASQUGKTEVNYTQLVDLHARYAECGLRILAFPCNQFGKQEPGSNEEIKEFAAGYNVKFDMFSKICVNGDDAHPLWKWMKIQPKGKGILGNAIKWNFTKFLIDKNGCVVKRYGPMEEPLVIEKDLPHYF

On to `CCn1cc(-c2ccnc3[nH]c(-c4cccc(CN(C)C)c4)cc23)c(-c2ccc(NC(=O)N(C)C)cc2)n1`, for which the activity in assay [1] is -5.39% and -8.37%; in assay [3], -7.11% and -33%; in [4] it was -1.24% and -20%. Moreover, the figures for the activity change, negative = inhibition in assay [2] (at 29.8 µM (top of the series)) and in assay [2] (at 57.3 µM (top of the series)) were 2.9% and -1.45%, respectively. Also, the Potency result in assay [5], in [6], in [7], in [8] and in assay [9] was “inactive” each time. For the same compound, in assay [10], the Potency was 20.9 µM (active).

With `CC1(C)CC(=O)c2c(C(F)(F)F)nn(-c3ccc(C(N)=O)c(NC4CCC(OC(=O)CN)CC4)c3)c2C1` (stereo unspecified), the activity was -2.7% in assay [1], -47.8% in [3] and -0.772% in [4]. The activity change, negative = inhibition in assay [2] (setting [19]) turned out to be 0%. The Potency result in assay [5], in assay [6], in [11], in assay [7], in assay [8] and in [9] was “inactive” in each case.

Take `C[C@@H](Oc1cc(-c2cnn(C3CCNCC3)c2)cnc1N)c1c(Cl)ccc(F)c1Cl`: the activity in assay [1] was -38.2% and -62.1%; in assay [3], -57.8% and -68.4%; in assay [4] it was -33.1% and -60.2%. In addition, the Potency in assay [2] (setting [19]) is 27.1 µM (active). Besides, the Potency entry in assay [5], in assay [6], in assay [11], in assay [7], in assay [8] and in [9] was “inactive” throughout.

For the compound `CC[C@@H]1C(=O)N(C)c2cnc(Nc3ccc(C(=O)NC4CCN(C)CC4)cc3OC)nc2N1C1CCCC1`, the activity in [1] was -18.1%; in assay [3], -45.4%; in [4], -31.6%. Moreover, the Potency in assay [2] (setting [19]) is 21.7 µM (active); in assay [10], 0.0235 µM (active). Besides, the Potency result in assay [5] and in assay [6] was “inactive” throughout.

Regarding `Cc1coc2c1C(=O)C(=O)c1c-2ccc2c1CCCC2(C)C`, the Potency in assay [12] is 53.6 µM (active); in assay [15], 30.1 µM (active); in [2] (setting [19]) it was 24.1 µM (active); in [7], 1.34 µM (active); in assay [9], 9.47 µM (active); in assay [10], 20.9 µM (active). For the same compound, the outcome in assay [13], in assay [14], in assay [16] and in assay [17] was “inactive” each time. Moreover, the results for the activity in [1], in [3] and in [4] were -26.5%, -48.9% and -37.9%, respectively. Moreover, the Potency result in assay [18], in [5] and in assay [8] was “inactive” in each case.

With `O=C(O)c1ccc2c(c1)nc(Nc1cccc(Cl)c1)c1ccncc12`, the activity in assay [1] is -68.6%; in assay [3], -53.1%; in assay [4], -66.6%. For the same compound, the Potency in assay [2] (setting [19]) was 27.1 µM (active). Further, the Potency result in assay [5], in [6], in assay [11] and in assay [9] was “inactive” in each case.

For `COc1cc2c(NC3CCN(C(C)C)CC3)nc(C3CCCCC3)nc2cc1OCCCN1CCCC1`, the activity is -9% in [1], -39.8% in [3] and -4.49% in [4]. Besides, the activity change, negative = inhibition in assay [2] (setting [19]) was -6.26%. For the same compound, the Potency entry in assay [5], in assay [6], in assay [7] and in assay [9] was “inactive” throughout.

Turning to `CCS(=O)(=O)c1cccc(-c2cc(C(=O)NC3CCN(C)CC3)c(C)c3[nH]c4ncc(C)cc4c23)c1`, the activity in assay [1] was -16.8% and -13.7%; in assay [3], -55.9% and -55.5%; in assay [4] it was -15.8% and -17.5%. For the same compound, the Potency was 18.8 µM (active) in assay [2] (setting [19]) and 2.35 µM (active) in [10]. Besides, the activity change, negative = inhibition in assay [2] (setting [19]) was -3.37%. The Potency entry in [5], in assay [6], in assay [11], in assay [7] and in assay [9] was “inactive” each time.

For the origin of these results see PubChem BioAssay (NCATS).
